The record followed here is PubChem BioAssay (Tox21).

Unmarked numbers belong to inactive results. Results filed as inconclusive are left out. Activity calls are given as the source filed them. Unless noted, the call rests on the fitted dose curve; in most records, active means well fitted curve in the direction sought with a large enough effect in the repeat runs; inconclusive means weak or mixed curves; inactive means no such curve, though single readings can be large; an effect the other way counts as inactive or inconclusive.

Test [1] is described as follows: qHTS assay to test for compound auto fluorescence at 535 nm (green) in HEK293 cells (AID 720680).
A short description of test [2]: qHTS assay to test for compound auto fluorescence at 460 nm (blue) in HEK293 cell free culture (AID 720681). In outline: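 Compounds were added to cell-free DMEM with 10% FBS and fluorescence read directly. The blue channel used 405 nm excitation and 460 nm emission, with triamterene as the reference fluorophore.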
(In general: Quantitative high-throughput screening tests each substance at several concentrations.)

Test [3] can be described thus: qHTS assay to test for compound auto fluorescence at 535 nm (green) in HEK293 cell free culture (AID 720682). In outline: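 Steps: dispense DMEM/10% FBS into empty wells; pin in compound or DMSO; measure fluorescence at 485/535 nm. Values are fluorescein equivalents.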
Test [4] can be described thus: qHTS assay to test for compound auto fluorescence at 590 nm (red) in HEK293 cell free culture (AID 720683). In outline: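 Cell-free wells of DMEM with 10% FBS received compound, and intrinsic fluorescence was read at excitation/emission 540/590 nm. Values expressed as equivalence to Rose Bengal sodium.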
Test [5] in a line: qHTS assay to test for compound auto fluorescence at 590 nm (red) in HepG2 cell free culture (AID 720684). In outline: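 Compound was pinned into wells holding MEM with 10% FBS and no cells, and red fluorescence was read at Ex/Em 540/590 nm. Signal is expressed as auto fluorescence equivalency relative to Rose Bengal sodium.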
A short description of test [6]: qHTS assay to test for compound auto fluorescence at 535 nm (green) in HepG2 cell free culture (AID 720686).
Test [7] is described as follows: qHTS assay to test for compound auto fluorescence at 460 nm (blue) in HepG2 cells (AID 720687). In outline: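 HepG2 cells in MEM with 10% FBS, attached overnight at 37 C, were exposed to compound or DMSO for 1 hr at 37 C, 5% CO2. Blue fluorescence was read at 405/460 nm, with triamterene as reference fluorophore.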
A short description of test [8]: qHTS assay to identify small molecule antagonists of the glucocorticoid receptor (GR) signaling pathway - cell viability counter screen (AID 720693). Further: nearly all actives have a fitted effect of over 55% in size. Further: potency means the concentration at half of the fitted maximal effect.
Test [9] can be described thus: qHTS assay for identifying genotoxic compounds that show differential cytotoxicity against isogenic chicken DT40 cell lines with known DNA damage response pathways - wild type cell line (AID 743012). Further: nearly all actives have a fitted effect of over 60% in size. Further: potency means the concentration at half of the fitted maximal effect. The method in brief: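 Wild-type DT40 cells (300/well) exposed to compounds for 40 hours at 37 C/5% CO2. Viability read by CellTiter-Glo luminescence after 30 min at room temperature.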

A short description of test [10]: qHTS assay for identifying genotoxic compounds that show differential cytotoxicity against isogenic chicken DT40 cell lines with known DNA damage response pathways - Rev3 mutant cell line (AID 743014). Further: nearly all actives have a fitted effect of over 55% in size. Further: potency means the concentration at half of the fitted maximal effect.
Test [11] is described as follows: qHTS assay for identifying genotoxic compounds that show differential cytotoxicity against isogenic chicken DT40 cell lines with known DNA damage response pathways - Rad54/Ku70 mutant cell line (AID 743015). Further: nearly all actives have a fitted effect of over 60% in size. Further: potency means the concentration at half of the fitted maximal effect.
Test [12] deals with Androgen receptor (Homo sapiens) (UniProt P10275). The test is described as follows: qHTS assay to identify small molecule antagonists of the androgen receptor (AR) signaling pathway (AID 743035; active means well fitted inhibition curve with a large enough effect in the signal ratio in the repeat runs, not every such curve was filed as active; the % refers to the signal ratio; further: potency means the concentration at half of the fitted maximal effect). The method in brief:
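HEK293 cells stably carrying UAS-beta-lactamase reporter, 2,000/well, given compounds plus R1881 agonist and incubated 16 h at 37C. LiveBLAzer B/G FRET substrate then added for 2 h at room temperature before fluorescence reading.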

The target is the same in test [13]. The test is described as follows: qHTS assay to identify small molecule agonists of the androgen receptor (AR) signaling pathway using the MDA cell line (AID 743040; further: nearly all actives have a fitted effect of over 20% in size). The method in brief: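 MDA-kb2 breast carcinoma cells carrying MMTV-luciferase (responsive to AR and GR), plated 5 h then treated 16 h with compounds at 37C, 0% CO2. Read-out was ONE-Glo luminescence after 30 min at room temperature.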

A short description of test [14]: qHTS assay to identify small molecule antagonists of the androgen receptor (AR) signaling pathway using the MDA cell line - cell viability counter screen (AID 743041; further: nearly all actives have a fitted effect of over 45% in size). The method in brief: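 MDA-kb2 AR-luc cells (MMTV-luciferase, AR/GR responsive) treated with compounds plus R1881 agonist for 16 h at 37C. CellTiter-Fluor added at 15.5 h; fluorescence read after 30 min in the same wells.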

Test [15] addresses Androgen receptor (Homo sapiens) (UniProt P10275). The test is described as follows: qHTS assay to identify small molecule antagonists of the androgen receptor (AR) signaling pathway using the MDA cell line (AID 743042; further: nearly all actives have a fitted effect of over 55% in size; further: potency means the concentration at half of the fitted maximal effect). In outline: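 MDA-kb2 breast carcinoma cells carrying MMTV-luciferase (AR/GR responsive) were co-treated with compounds and the agonist R1881 for 16 h at 37C. Inhibition read as ONE-Glo luminescence; CellTiter-Fluor fluorescence measured in parallel for cytotoxicity.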

Test [16] can be described thus: qHTS assay to identify small molecule antagonists of the androgen receptor (AR) signaling pathway - cell viability counter screen (AID 743033; further: nearly all actives have a fitted effect of over 45% in size).
Test [17] has as its target Androgen receptor (Homo sapiens) (UniProt P10275). The test is described as follows: qHTS assay to identify small molecule agonists of the androgen receptor (AR) signaling pathway (AID 743036; active means well fitted activation curve with a large enough effect in the signal ratio in the repeat runs, with a control signal flat, not every such curve was filed as active; the % refers to the signal ratio). The method in brief: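 Reporter line: GeneBLAzer AR-UAS-bla-GripTite (HEK293). Steps: plate cells, 4 h rest, add compounds, 16 h at 37C, add LiveBLAzer B/G substrate, 2 h at RT, read fluorescence.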

Test [18] addresses Glucocorticoid receptor (Homo sapiens) (UniProt P04150). In words: qHTS assay to identify small molecule agonists of the glucocorticoid receptor (GR) signaling pathway (AID 720691; active means well fitted activation curve with a large enough effect in the signal ratio in the repeat runs, not every such curve was filed as active; the % refers to the signal ratio). In outline: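 GR-bla HeLa cells carrying a GRE-driven beta-lactamase reporter, exposed to compounds for 18 h at 37 C. Reporter activation read as fluorescence after 2 h with LiveBLAzer B/G FRET substrate at room temperature.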

For test [19] the target is unchanged. The test is described as follows: qHTS assay to identify small molecule antagonists of the glucocorticoid receptor (GR) signaling pathway (AID 720692; active means well fitted inhibition curve with a large enough effect in the signal ratio in the repeat runs, not every such curve was filed as active; the % refers to the signal ratio). In outline: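 GR-bla HeLa cells carrying a GRE-driven beta-lactamase reporter received compound after 4 h plating, then dexamethasone (5 nM final). After 18 h at 37C, the FRET substrate was loaded for 2 h at room temperature and fluorescence read.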

Test [20] is described as follows: qHTS assay to test for compound auto fluorescence at 460 nm (blue) in HepG2 cell free culture (AID 720685). The method in brief: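 Compound (23 nL) or DMSO pinned into cell-free MEM with 10% FBS; blue fluorescence read at 405/460 nm excitation/emission, expressed as auto-fluorescence equivalency to triamterene.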

Sequence of Glucocorticoid receptor (Homo sapiens) (P04150 whole entry, looked up): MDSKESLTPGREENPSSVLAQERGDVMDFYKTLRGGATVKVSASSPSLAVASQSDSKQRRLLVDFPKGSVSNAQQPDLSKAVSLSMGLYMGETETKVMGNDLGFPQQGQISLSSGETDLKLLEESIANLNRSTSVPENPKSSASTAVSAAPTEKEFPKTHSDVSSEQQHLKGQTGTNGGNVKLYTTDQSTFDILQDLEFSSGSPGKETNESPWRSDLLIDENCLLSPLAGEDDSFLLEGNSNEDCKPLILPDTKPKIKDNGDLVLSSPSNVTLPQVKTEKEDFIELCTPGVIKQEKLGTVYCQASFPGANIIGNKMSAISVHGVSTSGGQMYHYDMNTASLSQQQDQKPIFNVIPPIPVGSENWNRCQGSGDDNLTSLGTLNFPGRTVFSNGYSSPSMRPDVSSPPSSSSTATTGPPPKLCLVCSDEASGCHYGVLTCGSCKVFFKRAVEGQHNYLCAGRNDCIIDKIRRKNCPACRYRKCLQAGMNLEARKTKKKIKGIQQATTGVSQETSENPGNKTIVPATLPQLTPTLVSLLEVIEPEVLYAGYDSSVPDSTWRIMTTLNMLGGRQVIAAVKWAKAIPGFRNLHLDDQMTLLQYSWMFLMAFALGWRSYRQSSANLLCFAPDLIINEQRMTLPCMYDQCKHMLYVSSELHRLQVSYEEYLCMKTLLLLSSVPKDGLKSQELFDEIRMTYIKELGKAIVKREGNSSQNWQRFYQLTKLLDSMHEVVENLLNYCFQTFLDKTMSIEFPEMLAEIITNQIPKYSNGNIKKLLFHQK
Sequence of Androgen receptor (Homo sapiens) (P10275 whole entry, looked up): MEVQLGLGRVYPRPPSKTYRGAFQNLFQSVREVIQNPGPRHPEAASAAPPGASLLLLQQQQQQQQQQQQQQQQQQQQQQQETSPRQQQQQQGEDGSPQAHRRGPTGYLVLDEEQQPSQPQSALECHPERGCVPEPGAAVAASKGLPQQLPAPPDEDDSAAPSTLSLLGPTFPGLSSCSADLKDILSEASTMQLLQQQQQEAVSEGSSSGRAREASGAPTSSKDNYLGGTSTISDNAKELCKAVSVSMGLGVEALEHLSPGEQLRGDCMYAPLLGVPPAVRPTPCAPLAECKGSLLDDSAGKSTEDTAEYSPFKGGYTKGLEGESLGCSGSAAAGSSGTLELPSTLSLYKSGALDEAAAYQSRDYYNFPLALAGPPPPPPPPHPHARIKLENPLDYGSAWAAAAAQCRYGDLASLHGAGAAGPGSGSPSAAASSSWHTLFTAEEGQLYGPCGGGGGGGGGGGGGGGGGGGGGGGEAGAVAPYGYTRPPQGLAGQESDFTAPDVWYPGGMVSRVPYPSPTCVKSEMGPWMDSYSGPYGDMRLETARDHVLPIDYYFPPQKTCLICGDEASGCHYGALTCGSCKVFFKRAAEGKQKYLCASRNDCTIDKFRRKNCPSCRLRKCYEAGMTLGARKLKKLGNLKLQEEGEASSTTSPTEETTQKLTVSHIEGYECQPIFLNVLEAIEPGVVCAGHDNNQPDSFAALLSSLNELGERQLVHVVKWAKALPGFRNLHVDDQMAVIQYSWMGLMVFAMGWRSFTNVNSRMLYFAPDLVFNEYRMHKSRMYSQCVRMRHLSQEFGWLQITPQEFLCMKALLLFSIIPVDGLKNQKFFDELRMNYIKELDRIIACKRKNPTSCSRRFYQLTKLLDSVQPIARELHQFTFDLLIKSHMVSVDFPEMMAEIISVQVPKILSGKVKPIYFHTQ

On to `O=C1Cc2ccccc2N1c1c(Cl)cccc1Cl`, for which the molecule was classed as inactive in [1], in [3], in [4], in test [5], in test [6] and in test [13]. For the same molecule, the Potency result in [2], in test [7], in [8] and in test [14] was “inactive” each time. Moreover, the Potency is 24.3 µM (active) in test [9]; 34.4 µM (active) in test [10]; 27.3 µM (active) in [11]; 54.9 µM (active) in test [12]; 61.1 µM (active) in test [15].
Turning to `Cc1cscn1`, the molecule was called inactive in [1], in test [3], in test [4], in [5], in test [6] and in test [17]. Further, in test [13], the outcome was inactive. The Potency result in test [2], in test [7], in [8], in test [9], in test [10] and in [11] was “inactive” each time. Besides, the Potency entry in test [16], in test [14] and in test [15] was “inactive” in each case.
Consider `CC(C)C[C@H](NC(=O)[C@H](CCc1ccccc1)NC(=O)CN1CCOCC1)C(=O)N[C@@H](Cc1ccccc1)C(=O)N[C@@H](CC(C)C)C(=O)[C@@]1(C)CO1`, for which the outcome in test [1], in test [3], in [4], in [5] and in test [6] was inactive. The Potency entry in test [2], in test [7] and in test [14] was “inactive” each time. For the same molecule, the Potency in test [8] is 5.35 µM (active); in test [9], 0.0119 µM (active); in test [10], 0.0168 µM (active); in test [11], 0.0119 µM (active).
As for `CN1C(=O)c2ccccc2C1=O`, the result in [1], in test [3], in [4], in [5] and in [6] was inactive. Moreover, the Potency result in test [2], in test [7], in test [18], in [8] and in test [14] was “inactive” each time. For the same molecule, the Potency in [10] is 68.6 µM (active); in [11] it was 61.1 µM (active).
Take `CCC(=O)OC`: the outcome in test [1], in [3], in test [4], in [5], in test [6] and in [17] was inactive. In test [13], the outcome was inactive. Moreover, the Potency entry in test [2], in test [7], in test [18], in test [19], in test [8] and in test [9] was “inactive” throughout. Moreover, the Potency entry in test [10], in test [11], in [16], in test [12], in [14] and in test [15] was “inactive” each time.
As to `C1COC1`, the molecule was classed as inactive in [1], in [3], in test [4], in [5], in test [6] and in test [17]. Also, the Potency entry in test [2], in test [7], in test [18], in test [19], in [8] and in test [9] was “inactive” in each case. Moreover, the Potency entry in test [10], in test [11], in [16], in test [12], in [14] and in test [15] was “inactive” throughout.
For `COC(=O)CS`, the result in test [1], in test [3], in test [4], in test [5] and in test [6] was inactive. The Potency result in test [2], in [20], in test [7], in test [8] and in test [14] was “inactive” throughout.
Turning to `Cc1ccc(Cl)c(Nc2ccccc2C(=O)O)c1Cl`, the molecule was classed as inactive in [1], in [3], in test [4], in test [5] and in test [6]. In addition, the Potency result in test [2], in test [7], in test [11], in test [16] and in [14] was “inactive” throughout.
